Among the data in PubChem BioAssay (EPA / NIEHS) are outcome and AC50 values, retold here.

The target in test [1] is Glucocorticoid receptor (Homo sapiens) (UniProt P04150). The test is described as follows: NVS_NR_hGR: NovaScreen (NVS) Nuclear Receptor Binding Assay for human Glucocorticoid Receptor (GR) (AID 2283363). The method, boiled down:
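Competitive displacement of a labelled ligand was measured on cell-free receptor preparations after 16 h exposure. Initial testing used 25 uM in duplicate with plate controls; confirmed actives went into concentration series.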

In test [2] the target is Nuclear receptor subfamily 1 group I member 2 (Homo sapiens) (UniProt O75469). The test is described as follows: NVS_NR_hPXR: NovaScreen (NVS) Nuclear Receptor Binding Assay for human Pregnane X Receptor (PXR) (AID 2283365).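 Note: a drop in FRET signal versus DMSO baseline means the compound binds.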 The method, boiled down: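 Human PXR protein, cell-free; compound added, incubated 2 h, TR-FRET read. Signal decrease vs DMSO = binding. Screened 25 uM duplicate, actives re-run as dilution series.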
Chain of Nuclear receptor subfamily 1 group I member 2 (Homo sapiens) (O75469 whole entry, looked up): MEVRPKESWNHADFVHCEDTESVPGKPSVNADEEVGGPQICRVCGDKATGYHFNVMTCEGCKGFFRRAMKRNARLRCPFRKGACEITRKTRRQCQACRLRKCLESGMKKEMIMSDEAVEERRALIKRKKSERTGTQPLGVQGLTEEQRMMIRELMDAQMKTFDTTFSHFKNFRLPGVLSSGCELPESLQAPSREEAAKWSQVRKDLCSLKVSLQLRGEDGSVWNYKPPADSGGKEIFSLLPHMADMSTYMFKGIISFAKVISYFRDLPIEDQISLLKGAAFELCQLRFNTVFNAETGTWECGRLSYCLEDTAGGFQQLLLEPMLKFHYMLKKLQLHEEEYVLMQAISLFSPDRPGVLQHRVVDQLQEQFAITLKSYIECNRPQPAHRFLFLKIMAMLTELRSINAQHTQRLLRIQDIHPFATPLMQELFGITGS

For test [3], the target named is Bile acid receptor (Homo sapiens) (UniProt Q96RI1). The test is described as follows: OT_FXR_FXRSRC1_0480: Odyssey Thera (OT) 8-hour HEK293T Protein-Complementation Assay for Farnesoid X receptor/SRC-1 Co-activator (AID 2283383). The method, boiled down: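 Co-activator recruitment to FXR was measured in living HEK293T cells, where interaction of the two fused partners restored an active fluorescent reporter. Signal gain after 8 h treatment was referenced to DMSO.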
Chain of Bile acid receptor (Homo sapiens) (Q96RI1 whole entry, looked up, the tested form may be a part): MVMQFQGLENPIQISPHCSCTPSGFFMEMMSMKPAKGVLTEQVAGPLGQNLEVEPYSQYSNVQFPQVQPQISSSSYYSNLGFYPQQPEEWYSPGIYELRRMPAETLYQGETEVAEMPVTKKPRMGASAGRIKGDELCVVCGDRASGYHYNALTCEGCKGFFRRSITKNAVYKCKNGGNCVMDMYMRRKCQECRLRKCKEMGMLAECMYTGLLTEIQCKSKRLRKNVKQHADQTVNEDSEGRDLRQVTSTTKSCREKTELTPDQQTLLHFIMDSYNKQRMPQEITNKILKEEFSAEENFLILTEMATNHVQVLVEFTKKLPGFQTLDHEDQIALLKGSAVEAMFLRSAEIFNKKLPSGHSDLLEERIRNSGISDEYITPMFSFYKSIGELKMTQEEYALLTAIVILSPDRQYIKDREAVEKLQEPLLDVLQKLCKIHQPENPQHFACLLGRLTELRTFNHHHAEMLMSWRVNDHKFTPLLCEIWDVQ

The target of test [4] is Peroxisome proliferator-activated receptor gamma (Homo sapiens) (UniProt P37231). The test is described as follows: OT_PPARg_PPARgSRC1_0480: Odyssey Thera (OT) 8-hour Protein-Complementation Assay for Peroxisome Proliferator-activated Receptor Gamma / SRC-1 Co-activator (AID 2283387).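 Note: nuclear to cytoplasmic split Venus YFP fluorescence ratio reporting PPARg SRC-1 interaction.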 The method, boiled down: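 Protein-fragment complementation of split Venus YFP reports PPARg/SRC-1 interaction in HEK293T (transfected 48 h before treatment), exposed 8 h. Readout: N/C fluorescence ratio at 488 nm from imaging, Draq5 for segmentation, positive fit relative to DMSO.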
Chain of Peroxisome proliferator-activated receptor gamma (Homo sapiens) (P37231 whole entry, looked up, the tested form may be a part): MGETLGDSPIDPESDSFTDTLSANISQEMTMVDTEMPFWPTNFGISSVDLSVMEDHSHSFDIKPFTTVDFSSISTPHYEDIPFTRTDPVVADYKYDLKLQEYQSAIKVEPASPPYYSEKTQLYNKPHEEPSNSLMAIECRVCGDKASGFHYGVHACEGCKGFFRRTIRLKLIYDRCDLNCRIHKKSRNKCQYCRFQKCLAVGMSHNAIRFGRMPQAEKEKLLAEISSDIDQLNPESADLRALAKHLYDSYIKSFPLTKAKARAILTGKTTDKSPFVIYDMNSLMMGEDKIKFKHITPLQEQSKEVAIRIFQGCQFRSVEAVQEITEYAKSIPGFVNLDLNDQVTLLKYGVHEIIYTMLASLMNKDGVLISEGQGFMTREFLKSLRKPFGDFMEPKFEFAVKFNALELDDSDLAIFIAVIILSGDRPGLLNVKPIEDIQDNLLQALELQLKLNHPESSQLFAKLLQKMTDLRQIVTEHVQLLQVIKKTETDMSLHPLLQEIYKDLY

Test [5] shares this target. The test is described as follows: OT_PPARg_PPARgSRC1_1440: Odyssey Thera (OT) 24-hour Protein-Complementation Assay for Peroxisome Proliferator-activated Receptor Gamma/ SRC-1 Co-activator (AID 2283388).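 Note: nuclear to cytoplasmic ratio of reconstituted Venus YFP fluorescence in fixed imaged cells.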 The method, boiled down:
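Protein-fragment complementation between PPARg and coactivator SRC-1 was measured by fluorescence imaging in transiently transfected HEK293T cells after 24 h treatment. Signal was quantified as N/C ratio in the 488 nm channel, with DMSO as negative control.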

The target is the same in test [6]. The test is described as follows: NVS_NR_hPPARg: NovaScreen (NVS) Nuclear Receptor Binding Assay for human Peroxisome Proliferator-activated Receptor gamma (PPARg) (AID 2283370). The method, boiled down: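 Chemicals were tested first in duplicate at 25 uM, then in concentration series if active. Binding to cell-free PPARg protein was measured by fluorescence polarization after 2 h, with loss of signal scored against DMSO.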

In test [7] the target is Estrogen receptor beta (Homo sapiens) (UniProt Q92731). The test is described as follows: OT_ER_ERbERb_1440: Odyssey Thera (OT) 24-hour HEK293T Protein-Complementation Assay for Estrogen Receptor-beta/-beta Homodimer (AID 2283380).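 Note: fluorescence gain from ER beta LBD homodimer complementation read by laser scanning cytometry; scored as signal increase over DMSO baseline for both agonists and antagonists.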 The method, boiled down: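 Fluorescence increase, nuclear for agonists or whole-cell for antagonists, relative to DMSO vehicle, quantified by laser scanning cytometer after fixation and Draq5 staining. Readout from 24 h treatment of HEK293T cells carrying complementation-paired ER beta LBD (aa 310-547).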
Chain of Estrogen receptor beta (Homo sapiens) (Q92731 whole entry, looked up, the tested form may be a part): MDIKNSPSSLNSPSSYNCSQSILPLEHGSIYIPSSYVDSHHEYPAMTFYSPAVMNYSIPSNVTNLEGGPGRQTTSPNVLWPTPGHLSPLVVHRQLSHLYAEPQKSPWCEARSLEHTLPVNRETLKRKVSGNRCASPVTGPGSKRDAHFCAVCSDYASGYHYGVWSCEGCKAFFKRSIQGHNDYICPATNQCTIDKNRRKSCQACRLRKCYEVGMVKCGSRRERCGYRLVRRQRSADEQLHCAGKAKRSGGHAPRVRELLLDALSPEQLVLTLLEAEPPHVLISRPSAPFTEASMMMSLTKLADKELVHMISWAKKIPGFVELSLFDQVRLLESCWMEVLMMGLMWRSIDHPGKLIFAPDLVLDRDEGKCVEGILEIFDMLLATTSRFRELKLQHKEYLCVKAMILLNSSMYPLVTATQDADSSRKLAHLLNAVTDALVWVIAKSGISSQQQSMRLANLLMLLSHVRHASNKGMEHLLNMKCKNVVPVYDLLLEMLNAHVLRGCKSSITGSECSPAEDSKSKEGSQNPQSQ

Test [8] deals with Bile acid receptor (Homo sapiens) (UniProt Q96RI1). The test is described as follows: OT_FXR_FXRSRC1_1440: Odyssey Thera (OT) 24-hour HEK293T Protein-Complementation Assay for Farnesoid X receptor/SRC-1 Co-activator (AID 2283384). In short, it runs like this: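 Cell-based binding reporter: interaction of FXR with SRC-1 brings reporter fragments together, giving a fluorescence signal read 24 h after dosing of HEK293T cells.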

In test [9] the target is Retinoic acid receptor RXR-alpha (Homo sapiens) (UniProt P19793). The test is described as follows: OT_NURR1_NURR1RXRa_0480: Odyssey Thera (OT) 8-hour HEK293T Protein Complementation Assay for Nurr1/retinoid X receptor (RXR) (AID 2283385). The method, boiled down:
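Compounds are applied to HEK293T cells carrying Nurr1 and RXRα linked to reporter fragments. After 8 h, fluorescence intensity reports heterodimer formation, with DMSO as baseline.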

Test [10] shares this target. The test is described as follows: OT_NURR1_NURR1RXRa_1440: Odyssey Thera (OT) 24-hour HEK293T Protein Complementation Assay for Nurr1/retinoid X receptor (RXR) (AID 2283386). The method, boiled down: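 Measured as fluorescence from a reconstituted split reporter, this 24 h HEK293T complementation assay scores compound-induced gain of Nurr1/RXRα association relative to DMSO.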

Test [11] addresses Agonist Androgen Response Element (ARE), AR (gene 367) (UniProt P10275). The test is described as follows: OT_AR_ARELUC_AG_1440: Odyssey Thera (OT) 24-hour CHO-K1 Luciferase Assay for Agonist Androgen Response Element (ARE) (AID 2283379). In short, it runs like this: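 Agonist mode, 24 h exposure in CHO-K1 ARE-luciferase cells; values reflect luminescence induction over vehicle.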

Test [12] concerns guinea pig Dopamine Transporter (DAT), gene 100714898. The test is described as follows: NVS_TR_gDAT: NovaScreen (NVS) Transporter Assay for guinea pig Dopamine Transporter (DAT) (AID 2283369).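 Note: active compounds lower bound radioligand signal relative to DMSO.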 The method, boiled down: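 Scintillation counts of filter-retained radioligand report binding to guinea pig striatal membranes after 2 h. Activity scored as signal loss relative to DMSO, first at 25 uM in duplicate, then in concentration series to 50 uM.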

Records with an inconclusive call do not appear. Active and inactive are the calls of the source. Rule for the calls: active = hit-call score of the fitted dose curve at least 0.9, where 1 is the maximum; inconclusive = response in the unintended direction; inactive = score below 0.9.

Chain of Retinoic acid receptor RXR-alpha (Homo sapiens) (P19793 whole entry, looked up, the tested form may be a part): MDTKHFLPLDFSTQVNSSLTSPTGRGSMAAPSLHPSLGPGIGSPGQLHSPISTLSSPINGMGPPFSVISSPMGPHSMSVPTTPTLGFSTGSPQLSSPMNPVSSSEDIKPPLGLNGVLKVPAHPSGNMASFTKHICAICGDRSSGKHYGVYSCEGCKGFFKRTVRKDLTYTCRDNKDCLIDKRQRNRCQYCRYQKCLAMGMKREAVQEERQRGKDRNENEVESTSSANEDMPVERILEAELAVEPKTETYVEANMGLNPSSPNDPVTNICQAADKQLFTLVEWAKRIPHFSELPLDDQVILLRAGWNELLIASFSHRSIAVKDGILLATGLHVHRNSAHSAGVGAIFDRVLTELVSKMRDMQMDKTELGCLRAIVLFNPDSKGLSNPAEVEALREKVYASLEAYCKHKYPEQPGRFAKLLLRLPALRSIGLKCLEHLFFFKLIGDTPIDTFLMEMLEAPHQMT
Chain of Agonist Androgen Response Element (ARE), AR (gene 367) (P10275 whole entry, looked up): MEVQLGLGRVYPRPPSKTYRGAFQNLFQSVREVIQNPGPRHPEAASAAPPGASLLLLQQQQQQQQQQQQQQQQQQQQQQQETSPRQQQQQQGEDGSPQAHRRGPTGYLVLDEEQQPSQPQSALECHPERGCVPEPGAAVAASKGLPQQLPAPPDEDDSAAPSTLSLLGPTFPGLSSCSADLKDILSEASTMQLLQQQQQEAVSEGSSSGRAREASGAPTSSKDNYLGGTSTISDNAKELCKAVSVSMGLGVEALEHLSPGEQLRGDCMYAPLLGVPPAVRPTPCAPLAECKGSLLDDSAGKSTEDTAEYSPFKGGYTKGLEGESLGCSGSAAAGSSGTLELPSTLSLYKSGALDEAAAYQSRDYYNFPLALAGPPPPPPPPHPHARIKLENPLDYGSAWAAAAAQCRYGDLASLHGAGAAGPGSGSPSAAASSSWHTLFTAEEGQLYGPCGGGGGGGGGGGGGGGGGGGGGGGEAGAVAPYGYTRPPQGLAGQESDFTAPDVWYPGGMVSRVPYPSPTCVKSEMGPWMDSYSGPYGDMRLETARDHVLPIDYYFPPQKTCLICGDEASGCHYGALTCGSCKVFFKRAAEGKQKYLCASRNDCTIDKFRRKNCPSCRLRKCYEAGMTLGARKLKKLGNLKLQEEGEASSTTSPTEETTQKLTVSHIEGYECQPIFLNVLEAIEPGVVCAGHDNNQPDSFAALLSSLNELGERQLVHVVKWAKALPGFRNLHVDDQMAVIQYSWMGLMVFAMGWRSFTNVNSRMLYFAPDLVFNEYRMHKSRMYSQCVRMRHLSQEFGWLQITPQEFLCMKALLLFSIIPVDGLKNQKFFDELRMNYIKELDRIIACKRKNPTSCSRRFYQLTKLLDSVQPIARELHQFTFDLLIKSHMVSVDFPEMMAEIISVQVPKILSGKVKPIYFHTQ
Chain of Glucocorticoid receptor (Homo sapiens) (P04150 whole entry, looked up): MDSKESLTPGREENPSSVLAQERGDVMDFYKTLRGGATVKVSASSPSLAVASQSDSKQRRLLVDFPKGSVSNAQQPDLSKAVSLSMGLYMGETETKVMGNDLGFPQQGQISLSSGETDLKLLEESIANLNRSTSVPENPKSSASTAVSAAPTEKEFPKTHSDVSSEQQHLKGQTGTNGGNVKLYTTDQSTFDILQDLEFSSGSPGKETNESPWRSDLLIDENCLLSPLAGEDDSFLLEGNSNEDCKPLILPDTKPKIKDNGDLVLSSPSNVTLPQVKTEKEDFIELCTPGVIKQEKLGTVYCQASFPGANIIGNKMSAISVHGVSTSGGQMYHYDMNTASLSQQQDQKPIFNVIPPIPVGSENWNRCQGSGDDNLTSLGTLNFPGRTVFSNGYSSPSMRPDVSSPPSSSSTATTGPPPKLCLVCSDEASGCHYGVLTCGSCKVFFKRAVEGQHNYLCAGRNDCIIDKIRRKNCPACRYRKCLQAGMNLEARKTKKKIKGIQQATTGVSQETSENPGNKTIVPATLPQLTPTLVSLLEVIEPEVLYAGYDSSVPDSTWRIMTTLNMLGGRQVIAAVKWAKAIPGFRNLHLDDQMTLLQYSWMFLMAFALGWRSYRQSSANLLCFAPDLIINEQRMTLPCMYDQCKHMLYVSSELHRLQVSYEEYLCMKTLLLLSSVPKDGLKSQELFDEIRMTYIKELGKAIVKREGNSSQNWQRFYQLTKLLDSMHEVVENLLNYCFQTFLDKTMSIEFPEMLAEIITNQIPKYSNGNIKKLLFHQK

For the compound `Cc1ccc(S(N)(=O)=O)cc1`, the outcome in [1], in test [2], in [3], in test [4] and in test [5] was inactive.
Consider `CSCCC=O`, for which the result in test [2], in [6], in [7], in test [3], in test [8] and in test [9] was inactive. The compound was classed as inactive in test [4] and in [5].
On to `CCCCC(CC)COC(=O)c1ccc(O)cc1` (centres undefined), for which the AC50 is 3.11 µM (active) in test [1] and 1.92 µM (active) in [7]. Also, the result in test [2] and in test [9] was inactive.
In the case of `Clc1ccc(C(c2ccccc2Cl)C(Cl)Cl)cc1` (centres undefined), the call in test [2], in test [9] and in [5] was inactive. Also, in test [7], the half-maximal activity concentration (AC50) is 5.53 µM (active).
For `Oc1ccc2cc(SSc3ccc4cc(O)ccc4c3)ccc2c1`, the call in test [2], in test [6], in test [4] and in [5] was inactive. In addition, the half-maximal activity concentration (AC50) was 75.3 µM (active) in test [8], 78.7 µM (active) in [9] and 19.7 µM (active) in test [10].
In the case of `CCc1ccc(O)cc1`, the outcome in test [2], in test [11], in [7], in [9], in test [10] and in [4] was inactive. The call in [5] was inactive.
Regarding `CCc1cc(C(C)(C)C)c(O)c(C(C)(C)C)c1`, the compound was classed as inactive in test [6], in [8], in test [4] and in test [5]. Besides, the AC50 is 33.6 µM (active) in [3] and 83.8 µM (active) in test [9].
Consider `C=C[Si]1(C)O[Si](C)(C=C)O[Si](C)(C=C)O[Si](C)(C=C)O1` (centres undefined), for which the call in test [6], in test [7], in test [9], in test [4] and in [5] was inactive.
On to `CC(C)CCCCCCCCCCCCCCC(=O)O`, for which the result in test [6], in [7], in test [4] and in test [5] was inactive.
With `CN(C)C(=S)SC(=S)N(C)C`, in test [12], the AC50 is 6.19 µM (active).
Turning to `CC(C)C[C@H](NC(=O)OCC1c2ccccc2-c2ccccc21)C(=O)O`, in test [6], the AC50 is 46.6 µM (active).
`CN(C)c1cccc(O)c1`: the outcome in test [6], in [7], in [10], in test [4] and in [5] was inactive.
In the case of `COc1ccccc1N=Nc1c(S(=O)(=O)O)cc2cc(S(=O)(=O)O)cc(NC(C)=O)c2c1O`, the outcome in [6], in test [7], in test [9], in [4] and in test [5] was inactive.
Take `C=CC(C)(O)CCC=C(C)C` (centres undefined): the outcome in [6], in test [7], in [3], in test [8], in [9] and in test [4] was inactive. Besides, in test [5], the outcome was inactive.
As for `C[C@H]1O[C@@H](O[C@H]2[C@@H](O)C[C@H](O[C@H]3[C@@H](O)C[C@H](O[C@H]4CC[C@@]5(C)[C@H](CC[C@@H]6[C@@H]5C[C@@H](O)[C@]5(C)[C@@H](C7=CC(=O)OC7)CC[C@]65O)C4)O[C@@H]3C)O[C@@H]2C)C[C@H](O)[C@@H]1O`, the compound was classed as inactive in test [6], in test [11], in test [7], in [4] and in test [5].
